Measured values from the supplement of paper PMC13380429.

Test system: Vero E6 infected with SARS-CoV-2
Experiment: inhibition of SARS-CoV-2 cytopathic effect; higher = more antiviral protection, active = above 15
Conditions: 48 h

Measured: inhibition of SARS-CoV-2 cytopathic effect

CCOC(=O)c1ncc2[nH]c3cccc(OC(C)C)c3c2c1C
inactive: 1 nM 2.48% | 8.33 nM -1.73% | 100 nM 3.11% | 833.33 nM 5.05% | 10000 nM 7.71%

CC[C@@H](C(N)=O)N1CCCC1=O [levetiracetam]
inactive: 1 nM 0.86% | 8.33 nM 0.42% | 100 nM 0.01% | 833.33 nM 0.56% | 10000 nM -0.05%

Cc1ccc(-c2cc(C(F)(F)F)nn2-c2ccc(S(N)(=O)=O)cc2)cc1 [celecoxib]
inactive: 1 nM 1.41% | 8.33 nM 1.32% | 100 nM 1.91% | 833.33 nM 1.62% | 10000 nM -4.95%

N#Cc1ccc(C(c2ccc(C#N)cc2)n2cncn2)cc1 [letrozole]
inactive: 1 nM -1.89% | 8.33 nM 4.26% | 100 nM 0.11% | 833.33 nM -2.14% | 10000 nM -1.61%
